# Compound activity as filed in PubChem.
# HCV inh – blocks hepatitis C virus; Huh7.5.1 HCVcc-Cre infection, luciferase reporter, 44 h; Potency, µM (top dose mostly 41.8 µM), without a hit: at the highest dose activity change, negative = inhibition, hits mostly inhibitors; 340,000 tested, 3.4% active; active = well fitted inhibition curve with a large enough effect; inconclusive = small, poorly fitted or top-dose-only effect, or another doubt; inactive = no such curve, though single readings can be large or run the other way; also: potency is read from the fitted curve at half-maximal effect; % is scaled to controls: 0 for no effect and ±100 for the full control effect
#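 Compounds are dispensed onto cells plated 4 h earlier at 1,000 per well, with HCVcc-Cre virus (about 0.5 moi) added next. Following 44 h of culture, luminescent signal is measured for 15 sec after 15 min with substrate at room temperature.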
# CHX counter – affects cycloheximide protein synthesis inhibition readout, counter-screen; 300,000 tested, 12% active; AID 2314; cell reporter, cycloheximide protein synthesis inhibition counterscreen; max response, %; in the data active = max response mostly above about 13%, no sharp cut-off; inactive = mostly below about 14%; also: read at 38.3 µM for the half of the compounds with a filed dose; 0% is about no effect
# MARV entry inh – Marburg virus entry inhibition. Potency, µM (highest dose often 37.8 µM), for inactives: at the highest dose activity change, negative = inhibition, most hits filed as inhibitors. 300,000 tested, 1.8% active. Marburg virus pseudotyped entry inhibition, cell reporter; calls by dose curve; tested in HEK293 cells; also: potency is read from the fitted curve at half-maximal effect; % is scaled to controls: 0 for no effect and ±100 for the full control effect
# Shiga inhibitor – Shiga toxin inhibition. 290,000 tested, 9.2% active. inhibition, % at 38.7 µM. AID 2315. Vero cells, Shiga toxin protein synthesis inhibition reporter; in the data active = inhibition mostly above about 28%, no sharp cut-off; inactive = mostly below about 43%; also: 0% is about no effect
# FMDV antiviral – foot and mouth disease virus antiviral activity | 410,000 tested, 1.2% active | Potency, µM (doses to about 57.9 µM), inactives show at the top dose activity change, negative = inhibition, hits mostly inhibitors | FMDV antiviral cell-based qHTS; calls by dose curve; tested in HEK293T cells; also: read-out not given here; potency is read from the fitted curve at half-maximal effect; % is scaled to controls: 0 for no effect and ±100 for the full control effect; nearly all actives have a fitted effect of over 45% in size
# LASV entry inh – blocks Lassa virus binding to or entry into cells. Lassa virus pseudotype entry inhibition, cell reporter. AID 540256. 300,000 tested, 1.2% active. Potency, µM (top dose mostly 37.9 µM), inactives show at the highest dose activity change, negative = inhibition, hits mostly inhibitors; calls by dose curve; tested in HEK293 cells; also: potency is read from the fitted curve at half-maximal effect; % is scaled to controls: 0 for no effect and ±100 for the full control effect; nearly all actives have a fitted effect of over 50% in size
# Active calls of the source: *; ? = inconclusive; . = not tested or not shown; [ ] = dose if it differs, or a comment. The list is not random: actives were taken first. Their share in the collection is about 13%.
SMILES,HCV inh,CHX counter,MARV entry inh,Shiga inhibitor,FMDV antiviral,LASV entry inh
CC1Cc2cc(/C(O)=C3\C(=O)C(=O)N(Cc4ccncc4)C3c3ccccc3F)ccc2O1 (stereo not drawn),16.8%,5.7,6.4%[46.1 µM],11.6,9.0%,-4.5%[46.1 µM]
N#CC(=C1CCCC1)c1nc(-c2ccccc2O)cs1,?,53.9*,?,105.5*,13.2%,10µM*
N#Cc1c(N2CCOCC2)nsc1-c1ccc(C(F)(F)F)cc1,?,28.6*,?,43.2,-5.6%,?
CCN1C(C(=O)c2ccccc2)=C(OC(=O)COc2ccccc2)c2ccccc2S1(=O)=O,.,.,1.9%[46.1 µM],.,-7.7%,-4.5%[46.1 µM]
COc1ccc(/C(C)=N/NC(=O)CNC(=O)C2COc3ccccc3O2)c(OC)c1 (stereo not drawn),?,-1.5,?,17.4,-9.0%,-13.3%[46.1 µM]
O=c1oc2cc(O)ccc2cc1-c1nc2c(s1)CCc1ccccc1-2,?,2.0,14.0%,-6.8,?,?
COc1cccc(NC(=O)CC(=O)c2ccccc2)c1,?,58.6*,?,100.4*,8.5%,?
CCn1c2ccccc2c2cc(NC(=O)CN3CCCC3)ccc21,?,-2.3,?,-5.7,-5.8%,-30.2%[46.1 µM]
Cc1c(C(=O)NCc2ccc(Cl)c(Cl)c2)sc(=O)n1Cc1ccccc1F,.,.,.,.,-11.1%,.
COc1ccc2[nH]c(=O)c(CN(CCO)S(=O)(=O)c3ccc(C)cc3)cc2c1,-17.4%,-2.7,.,22.1,4.6%,.
CCOC(=O)c1c(C)[nH]c2cc(Br)c(O)cc12,?,38.1*,2.8%,65.5*,24.3%,-0.1%
O=C(C[n+]1cnn(CC(=O)c2ccc(Cl)cc2Cl)c1)c1ccc([N+](=O)[O-])cc1,?,-2.9,-3.9%,-12.0,-20.7%,-15.2%
CC(C)(C)C1CCc2c(sc(NC(=O)c3cccs3)c2C(N)=O)C1 (stereo not drawn),-14.9%,31.6*,14.5%,62.5*,-0.5%,-20.9%
Cc1ccc(Cn2c(/C=C/c3ccco3)nc3ccccc32)cc1,34.1%,103.4*,?,160.5*,2.3%,19.5%
CCOc1ccc(-n2ccnc(SCC(=O)NCc3cccc(OC)c3)c2=O)cc1,?,.,-52.2%,.,9.2%,11.9%
CCOC(=O)CNC(=O)CSc1nc(-c2ccc(C)cc2)ns1,4.0%,23.9,?,48.0*,17.1%,?
O=C(Nn1cnc2ccccc2c1=O)c1ccccc1[N+](=O)[O-],7.6%,23.7,4.1%[46.1 µM],22.4,-4.9%,-15.6%
OCc1cn(-c2ccccc2)nc1-c1ccc(Br)cc1,2.1%,31.9*,.,33.3*,49.7%,.
CCCn1c(=O)c2ccccc2n2c(SCC(=O)N3CCc4ccccc4C3)nnc12,?,7.8,7.5%,-13.5,-0.8%,-4.1%
CC(C)CCNC(=O)C1CCN(c2nc3ccc(Cl)cc3[nH]2)CC1,.,.,.,.,-8.7%,6.6%[46.1 µM]
CCOc1ccc(C(C(=O)NC2CCCC2)N(CCCO)C(=O)c2ccc(-c3ccccc3)[nH]2)cc1 (stereo not drawn),-6.9%,12.5,.,59.8*,24.9%,.
COc1ccc(NC(=O)c2cc3ccc(O)cc3o/c2=N\O)cc1,22.4µM*,15.3*,?,24.1,?,?
COc1ccc(C)cc1S(=O)(=O)N1CCC(C(=O)N2CCOCC2)CC1,-1.1%,-1.5,3.8%,-10.1,-23.4%,18.0%
COC(=O)Cn1c(CN2CCN(c3ccc(OC)cc3)CC2)nc2c1c(=O)[nH]c(=O)n2C,.,.,1.8%[46.1 µM],.,-9.4%,15.4%[46.1 µM]
CN(C)c1ccc(/C=C2\SC(N3CCCCC3)=NC2=O)cc1,-5.2%,40.8*,.,.,4.0%,.
SMILES,HCV inh,CHX counter,MARV entry inh,Shiga inhibitor,FMDV antiviral,LASV entry inh
CN1CCN(c2nc(-c3cc4ccccc4o3)cs2)CC1,-10.8%,48.2*,?,84.5*,38.4%,?
Cc1ccc(C(=O)/C=C/c2ccc(-c3ccc(C)cc3)o2)cc1,24.8%,14.8,0.7%,13.2,2.4%,-25.8%
CC1(C(=O)NC2CCN(Cc3ccccc3)CC2)CCN1CCc1ccccc1 (stereo not drawn),.,.,.,.,0.0%,.
CC(=O)Nc1ccc(NC(=O)c2cc(C3CC3)nc3c2cnn3C(C)C)cc1,10µM*,.,1.7%[46.1 µM],.,-28.6%,?
CCOC(=O)c1cc(-c2ccc3c(c2)OCCO3)n[nH]1,-19.7%,47.8*,5.62µM*,61.3*,-6.0%,?
Cc1sc2ncnc(OCC(=O)NC(C)C(C)C)c2c1C (stereo not drawn),14.4%,-4.5,-4.4%[46.1 µM],-18.0,-3.2%,-6.1%[46.1 µM]
Oc1ccc(Br)cc1-c1cc(-c2ccc(Cl)cc2)n[nH]1,10µM*,21.9*,-22.2%,92.6*,-11.6%,-4.5%
C=CC[C@@H](CC(=O)N(CCO)Cc1ccccc1)C(=O)N[C@@H](COC(=O)[C@@H](CC=C)Cc1ccc(F)cc1)Cc1c[nH]c2ccccc12,?,.,.,.,0.0%,.
CC(C)=N/N=C1/NC(=O)C(c2ccccc2)S1 (stereo not drawn),-0.5%,.,?,.,-8.0%,-1.7%
CCn1nc(C)c(/C=N/NC(=O)c2ccc3c(c2)c(C)c(C)n3Cc2ccccc2)c1C,10µM*,7.7,-29.6%,-11.3,?,-28.8%
COc1ccccc1NC(=O)Nc1nc(CC(=O)Nc2ccc(OC)c(OC)c2)cs1,?,.,20.9%,.,-8.3%,10.8%
CCc1nn2c(=O)cc(CSCC(=O)Nc3ccccc3Cl)nc2s1,6.1%,-11.6,.,-0.8,-23.3%,.
COc1cc2c(cc1NC(=O)c1cccnc1)oc1ccccc12,3.16µM*,28.6*,-1.2%,56.9,39.9%,?
COc1ccc(C2C=C(c3ccccc3)Nc3nnnn32)cc1 (stereo not drawn),-18.0%,21.1*,18.0%,53.1*,.,?
CCCS/C(N)=N/N=C/c1ccccc1O,-26.0%,38.4*,?,49.6*,32.6%,?
CC(C)(C)OC(=O)N1CCC(c2c(C(=O)N3CCN(C4CCCCC4)CC3)cnn2-c2ccc(F)cc2)CC1,0.5%,5.3,27.5%[46.1 µM],-1.9,-9.4%,?
COc1cc(/C=N/n2c(-c3ccc4c(c3)NC(=O)CO4)csc2=Nc2cccc(C)c2)ccc1O,7.08µM*,32.6*,?,38.3*,?,23.1µM*
Cc1ccc(SCc2cc(=O)n(C)[nH]2)cc1,18.2%,7.9,.,55.2*,13.8%,.
CCCc1cc(NC(=O)COC(=O)c2ccc(O)cc2O)n(-c2ccccc2)n1,11.2µM*,.,.,.,?,.
CN1CC2([N+](=O)[O-])CC=C(Oc3ccccc3)C([N+](=O)[O-])(C1)C2 (stereo not drawn),-2.0%,-4.6,1.2%,-2.0,-21.8%,-7.7%
CCn1cc(C2=NOC(C(=O)Nc3c(C)nn(Cc4ccc(F)cc4)c3C)C2)c(C)n1 (stereo not drawn),?,-1.8,0.0%,0.9,?,.
O=C(O)CN1C(=O)c2cccc3cccc(c23)C1=O,.,.,.,.,-7.3%[97.4 µM],.
CCCCCCSc1ccc(-c2nc3ccc(C)cn3c2NCCCC)cc1OC,.,.,.,.,0.0%,.
